From PubChem BioAssay (NCI) come the findings set out here.

Among the test systems are HCT-15 colon; HT29 colon; SNB-75 CNS; SNB-19 CNS; U251 CNS; PC-3 prostate; SK-MEL-5 melanoma; UACC-62 melanoma; LOX IMVI melanoma; SK-MEL-28 melanoma; SK-MEL-2 melanoma; EKVX NSCLC; SN12C renal; UO-31 renal; TK-10 renal; ACHN renal; CAKI-1 renal; A498 renal; CCRF-CEM leukemia; MOLT-4 leukemia.
What all share (assay): NCI-60 one-dose screen, 48 h (100 = growth as untreated, 0 = no growth, -100 = all killed)
What all share (settings): 10 µM unless noted

Compounds without any hit were thinned out: in the full panel of roughly 83,000, 20% have a hit.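 Plates (96-well) were seeded with cells, treated with compound at one concentration, and incubated for 48 hours before percent growth was determined.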 A number with no mark means an inactive call. Calls of active or inactive are those of the source. Rule for the calls: active = growth percent below 10; inactive = the rest.

For the compound `Cc1cc2c([nH]1)CSc1cc(S(=O)(=O)c3ccccc3)c(=O)[nH]c1-2`, the growth in the assay with HCT-15 colon is 17.7% [100 µM]; in the assay on HT29 colon, 10.5% [100 µM]; in the assay with SNB-75 CNS, 20% [100 µM]; with SNB-19 CNS it was 37.4% [100 µM]; with U251 CNS, 15.5% [100 µM]; in the assay with PC-3 prostate, 23% [100 µM]. The growth was -36.7% [100 µM] (active) with SK-MEL-5 melanoma; 19.1% [100 µM] in the assay with UACC-62 melanoma; 12.1% [100 µM] with LOX IMVI melanoma; 17.9% [100 µM] in the assay on SK-MEL-28 melanoma; 30.5% [100 µM] in the assay with SK-MEL-2 melanoma; 21.1% [100 µM] in the assay on EKVX NSCLC. Besides, the growth with SN12C renal was 23.8% [100 µM]; in the assay with UO-31 renal, 35.4% [100 µM]; in the assay on TK-10 renal, 26.5% [100 µM]; in the assay on ACHN renal, 23.5% [100 µM]; with CAKI-1 renal, 6.96% [100 µM] (active); with A498 renal, 51.7% [100 µM]. Moreover, the growth in the assay with CCRF-CEM leukemia was 19.3% [100 µM]; with MOLT-4 leukemia it was 32.7% [100 µM].
As to `COc1ccc2c(O)c(/C=C3\N=Nc4ncccc43)oc2c1C[C@H]1CCNC[C@H]1F`, the growth in the assay on HCT-15 colon is 7.66% (active); in the assay with HT29 colon, 5.05% (active); in the assay with SNB-75 CNS, -61.2% (active); in the assay on SNB-19 CNS it was 10.4%; in the assay with U251 CNS, -51% (active); with PC-3 prostate, -5.49% (active). Moreover, the growth is -30.1% (active) in the assay on SK-MEL-5 melanoma; -15.4% (active) in the assay on UACC-62 melanoma; -11% (active) with LOX IMVI melanoma; 8.22% (active) in the assay on SK-MEL-28 melanoma; -6.33% (active) in the assay with SK-MEL-2 melanoma; 5.31% (active) with EKVX NSCLC. For the same compound, the growth in the assay on SN12C renal is 7.25% (active); in the assay with UO-31 renal, 4.13% (active); with TK-10 renal, 19.8%; with ACHN renal, 4.51% (active); in the assay with CAKI-1 renal, 6% (active); in the assay with A498 renal, -41.8% (active). Moreover, the growth in the assay on CCRF-CEM leukemia is -3.17% (active); with MOLT-4 leukemia, -34.3% (active).
On to `COC(C(=O)[C@@H](O)[C@@H](C)O)[C@@H]1Cc2cc3cc(O[C@H]4C[C@@H](O[C@H]5C[C@@H](O)[C@H](O)C(C)O5)[C@H](O)C(C)O4)c(C)c(O)c3c(O)c2C(=O)[C@H]1O[C@H]1C[C@@H](O[C@H]2C[C@@H](O[C@H]3C[C@@H](O)[C@H](OC)C(C)O3)[C@@H](O)C(C)O2)[C@H](O)C(C)O1` (stereo not given in full), for which the growth is 8.46% (active) with HCT-15 colon; -13.6% (active) in the assay with HT29 colon; -57% (active) in the assay on SNB-75 CNS; 12.4% in the assay on SNB-19 CNS; 2.99% (active) in the assay on U251 CNS; 11.2% with PC-3 prostate. Besides, the growth with SK-MEL-5 melanoma is -36.9% (active); in the assay on UACC-62 melanoma, -35.4% (active); in the assay with LOX IMVI melanoma, -8.28% (active); in the assay with SK-MEL-28 melanoma it was -34.1% (active); with SK-MEL-2 melanoma, -43.7% (active); in the assay on EKVX NSCLC, 12.3%. Further, the growth in the assay on SN12C renal is 15.9%; in the assay on UO-31 renal it was -8.18% (active); in the assay on TK-10 renal, -2% (active); in the assay on ACHN renal it was 4.45% (active); in the assay with CAKI-1 renal, 13.7%; with A498 renal it was -47.5% (active). The growth with CCRF-CEM leukemia is 9.56% (active); in the assay with MOLT-4 leukemia, -6.79% (active).
On to `N#Cc1c(-c2ccccc2)cc(-c2ccccc2)n(CCCCCC(=O)Nc2ccccc2N)c1=O`, for which the growth with HCT-15 colon is 51.7%; in the assay with HT29 colon, 43.7%; with SNB-75 CNS it was 32.2%; in the assay on SNB-19 CNS, 68.2%; in the assay on U251 CNS, 61.2%; in the assay with PC-3 prostate, 43.7%. The growth was 21.2% in the assay on SK-MEL-5 melanoma; 65.5% with UACC-62 melanoma; 26.2% in the assay with LOX IMVI melanoma; 80.5% in the assay on SK-MEL-28 melanoma; 89.7% in the assay on SK-MEL-2 melanoma; 50.8% in the assay on EKVX NSCLC. For the same compound, the growth was 59% with SN12C renal; 34.4% in the assay with UO-31 renal; 72.8% in the assay on TK-10 renal; 73.7% with ACHN renal; 29.7% in the assay with CAKI-1 renal; 96.7% with A498 renal. The growth in the assay with CCRF-CEM leukemia was 6.3% (active); in the assay on MOLT-4 leukemia, 9.12% (active).
`CN([O-])c1nc(N(C)[O-])nc(N2CCOCC2)n1.CN([O-])c1nc(N(C)[OH2+])nc(N2CCOCC2)n1.[Fe+3]`: the growth in the assay on HCT-15 colon was 104% [100 µM]; in the assay on HT29 colon, 102% [100 µM]; in the assay on SNB-75 CNS it was 96.1% [100 µM]; in the assay with SNB-19 CNS it was 108% [100 µM]; with U251 CNS it was 38.7% [100 µM]; in the assay on PC-3 prostate, 65.9% [100 µM]. The growth was 95.5% [100 µM] with SK-MEL-5 melanoma; 81.6% [100 µM] with UACC-62 melanoma; 38.9% [100 µM] in the assay with LOX IMVI melanoma; -26.4% [100 µM] (active) in the assay on SK-MEL-28 melanoma; 84.9% [100 µM] with SK-MEL-2 melanoma; 14.5% [100 µM] in the assay with EKVX NSCLC. In addition, the growth is 99.9% [100 µM] in the assay on SN12C renal; 72.3% [100 µM] with UO-31 renal; 110% [100 µM] in the assay with TK-10 renal; 82.8% [100 µM] with ACHN renal; 85.8% [100 µM] with CAKI-1 renal; 109% [100 µM] in the assay with A498 renal. Besides, the figures for the growth in the assay with CCRF-CEM leukemia and with MOLT-4 leukemia were 11.7% [100 µM] and 30.3% [100 µM], respectively.
With `CN1C(=O)N(C)C2Nn3c(s/c(=C\c4ccc(C(F)(F)F)cc4)c3=O)=NC21` (stereo not given), the growth with HCT-15 colon is 93.9%; in the assay on HT29 colon it was 109%; in the assay on SNB-75 CNS it was 82.2%; with SNB-19 CNS, 95.2%; with U251 CNS it was 93.2%; in the assay with PC-3 prostate, 104%. Also, the growth with SK-MEL-5 melanoma is 99.5%; in the assay with UACC-62 melanoma it was 89.7%; in the assay with LOX IMVI melanoma it was 95.7%; with SK-MEL-28 melanoma, 103%; in the assay with SK-MEL-2 melanoma, 115%; in the assay with EKVX NSCLC, 100%. The growth was 100% with SN12C renal; 82.3% in the assay with UO-31 renal; 106% in the assay on TK-10 renal; 105% in the assay on ACHN renal; 82.7% in the assay on CAKI-1 renal; 109% in the assay with A498 renal. Moreover, the growth with CCRF-CEM leukemia was 101%; in the assay on MOLT-4 leukemia it was 106%.
Consider `CCOP(=O)(OCC)c1nc(-c2ccccc2)oc1NCc1cccnc1`, for which the growth was 107% with HCT-15 colon; 111% in the assay with HT29 colon; 92.9% with SNB-75 CNS; 97.5% in the assay on SNB-19 CNS; 107% with U251 CNS; 101% in the assay with PC-3 prostate. Further, the growth was 103% in the assay with SK-MEL-5 melanoma; 106% with UACC-62 melanoma; 103% in the assay with LOX IMVI melanoma; 113% in the assay on SK-MEL-28 melanoma; 111% in the assay with SK-MEL-2 melanoma; 104% with EKVX NSCLC. Further, the growth in the assay with SN12C renal was 103%; in the assay on UO-31 renal, 89.7%; with TK-10 renal, 101%; in the assay on ACHN renal, 103%; in the assay on CAKI-1 renal, 97.3%; in the assay with A498 renal, 102%. Besides, the growth with CCRF-CEM leukemia is 108%; in the assay on MOLT-4 leukemia, 101%.
With `Cc1ccc(-c2nc(N3CCNCC3)c3oc(-c4ccccc4)nc3n2)cc1`, the growth was -77.7% (active) in the assay with HCT-15 colon; -93.8% (active) in the assay with HT29 colon; 85.4% in the assay on SNB-75 CNS; 16.7% in the assay on SNB-19 CNS; -98.2% (active) in the assay with U251 CNS; -81.5% (active) with PC-3 prostate. Moreover, the growth in the assay on SK-MEL-5 melanoma was 70.9%; in the assay with UACC-62 melanoma it was 91.3%; in the assay with LOX IMVI melanoma it was -89.1% (active); with SK-MEL-28 melanoma it was -81.3% (active); in the assay with SK-MEL-2 melanoma, 61.2%; with EKVX NSCLC it was 101%. Further, the growth with SN12C renal is -84.3% (active); in the assay on UO-31 renal, -90.6% (active); in the assay on TK-10 renal, -98.6% (active); in the assay with ACHN renal it was -99.8% (active); in the assay with CAKI-1 renal, 40.5%; in the assay on A498 renal it was 95.7%. For the same compound, the growth in the assay on CCRF-CEM leukemia is -76% (active); in the assay with MOLT-4 leukemia, -68.8% (active).
